Data reported in PubChem BioAssay (EPA / NIEHS).
More than one record can exist for a structure, and the calls need not agree. Activity calls are given as the source filed them. The calls were made as follows: active = hit-call score of the fitted dose curve at least 0.9, where 1 is the maximum; inactive = score below 0.9.

Columns and labels:
[1] = read-out: CD69, CD69 (gene 969); test: BSK_IMphg_CD69: BioMAP Diversity Plus: IMphg Assay for CD69 Biomarker Activity (AID 2284257); conditions: primary human endothelial cells with macrophages
Method in brief: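 Human venular endothelial cells co-cultured with macrophages; CD69 quantified by ELISA 24 h after compound addition. Activity fitted in the positive direction relative to DMSO baseline; cytotoxicity tracked in parallel cultures via SRB total-protein staining.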

[2] = read-out: Eotaxin 3, CCL26 (gene 10344); test: BSK_BF4T_Eotaxin3: BioMAP Diversity Plus: BF4T Assay for Eotaxin 3 Biomarker Activity (AID 2284258); conditions: primary human bronchial epithelial cells with fibroblasts
Method in brief: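 Co-culture of human bronchial epithelial cells and dermal fibroblasts, exposed to chemicals for 24 h versus DMSO. Eotaxin-3 quantified by ELISA; cytotoxicity checked in parallel cultures by sulforhodamine B total-protein staining.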

[3] = read-out: Monocyte Chemoattractant Protein-1 (MCP1), CCL2 (gene 6347); test: BSK_BF4T_MCP1: BioMAP Diversity Plus: BF4T Assay for Monocyte Chemoattractant Protein-1 (MCP1) Biomarker Activity (AID 2284259); conditions: primary human bronchial epithelial cells with fibroblasts
Method in brief: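 Co-culture of bronchial epithelial cells and dermal fibroblasts dosed with chemical; MCP-1 measured by ELISA 24 h later. Activity fitted in positive direction versus DMSO; cytotoxicity checked by SRB staining in parallel cultures.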

[4] = read-out: Intercellular Adhesion Molecule 1 (ICAM1), ICAM1 (gene 3383); test: BSK_BF4T_ICAM1: BioMAP Diversity Plus: BF4T Assay for Intercellular Adhesion Molecule 1 (ICAM1) Biomarker Activity (AID 2284260); conditions: primary human bronchial epithelial cells with fibroblasts
Method in brief: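 Co-culture of human bronchial epithelial cells and dermal fibroblasts exposed 24 h to chemical; cell-surface ICAM-1 quantified by ELISA. Parallel SRB total-protein staining assessed cytotoxicity; activity fitted relative to DMSO.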

[5] = read-out: Interleukin-8 (IL8), CXCL8 (gene 3576); test: BSK_MyoF_IL8: BioMAP Diversity Plus: MyoF Assay for Interleukin-8 (IL8) Biomarker Activity (AID 2284261); conditions: primary human lung fibroblasts
Method in brief: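 IL-8 levels were measured by ELISA in human lung fibroblasts harvested 24 h after compound addition. Responses were analysed as gain of signal over the DMSO baseline.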

[6] = read-out: CD90, THY1 (gene 7070); test: BSK_BF4T_CD90: BioMAP Diversity Plus: BF4T Assay for CD90 Biomarker Activity (AID 2284262); conditions: primary human bronchial epithelial cells with fibroblasts
Method in brief: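 Co-culture of human bronchial epithelial cells and dermal fibroblasts, 24 h compound exposure. Cell-surface CD90 measured by ELISA relative to DMSO; parallel SRB total-protein staining for cytotoxicity.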

[7] = read-out: Interleukin-8 (IL8), CXCL8 (gene 3576); test: BSK_BF4T_IL8: BioMAP Diversity Plus: BF4T Assay for Interleukin-8 (IL8) Biomarker Activity (AID 2284263); conditions: primary human bronchial epithelial cells with fibroblasts
Method in brief: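 Human bronchial epithelial cells with dermal fibroblasts co-culture; IL-8 measured by ELISA 24 hours after dosing, fitted vs DMSO. Cytotoxicity tracked in parallel cultures by SRB total-protein staining.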

[8] = read-out: Interleukin-1 alpha (IL1a), IL1A (gene 3552); test: BSK_BF4T_IL1a: BioMAP Diversity Plus: BF4T Assay for Interleukin-1 alpha (IL1a) Biomarker Activity (AID 2284264); conditions: primary human bronchial epithelial cells with fibroblasts
Method in brief: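 Human bronchial epithelial cells co-cultured with dermal fibroblasts, dosed and read at 24 h. Secreted/surface IL-1α quantified by ELISA; gain-of-signal fitted relative to DMSO baseline. Parallel SRB total-protein staining tracked cytotoxicity.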

[9] = read-out: Decorin, DCN (gene 1634); test: BSK_MyoF_Decorin: BioMAP Diversity Plus: MyoF Assay for Decorin Biomarker Activity (AID 2284265); conditions: primary human lung fibroblasts
Method in brief: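 Compound is added to lung fibroblast cultures; cells incubate 24 h; decorin is then measured by ELISA; the response is analysed upward against DMSO controls.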

[10] = read-out: KRT18 (gene 3875); test: BSK_BF4T_Keratin818: BioMAP Diversity Plus: BF4T Assay for Keratin 818 Biomarker Activity (AID 2284266); conditions: primary human bronchial epithelial cells with fibroblasts
Method in brief: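 Co-culture of human bronchial epithelial cells and dermal fibroblasts, chemical exposure 24 h. Keratin 8/18 measured by ELISA; positive-direction fit vs DMSO. SRB total protein run in parallel cultures for cytotoxicity.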

[11] = BSK_MyoF_SRB: Viability Assessment in the BioMAP Diversity Plus: MyoF Assay (AID 2284267); conditions: primary human lung fibroblasts;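 also: total protein by SRB absorbance in parallel cultures as cytotoxicity measure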
Method in brief: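 Human lung fibroblasts, 24 h after chemical dosing; total protein measured by 0.1% sulforhodamine B staining after 10% TCA fixation, read at 560 nm, fitted relative to DMSO baseline.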

[12] = read-out: Matrix Metallopeptidase 1 (MMP1), MMP1 (gene 4312); test: BSK_MyoF_MMP1: BioMAP Diversity Plus: MyoF Assay for Matrix Metallopeptidase 1 (MMP1) Biomarker Activity (AID 2284268); conditions: primary human lung fibroblasts
Method in brief: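 Lung fibroblast cultures were dosed with test chemicals and, after 24 h, MMP1 levels were measured by ELISA; responses were referenced to DMSO and analysed for increases.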

[13] = read-out: TIMP metallopeptidase inhibitor 1 (TIMP1), TIMP1 (gene 7076); test: BSK_MyoF_TIMP1: BioMAP Diversity Plus: MyoF Assay for TIMP metallopeptidase inhibitor 1 (TIMP1) Biomarker Activity (AID 2284269); conditions: primary human lung fibroblasts
Method in brief: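 ELISA quantified TIMP-1 levels after 24 h dosing of primary human lung fibroblasts, with DMSO as baseline. Parallel SRB total protein staining (0.1% SRB after TCA fixation, 560 nm) flagged overt cytotoxicity.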

[14] = read-out: Matrix Metallopeptidase 1 (MMP1), MMP1 (gene 4312); test: BSK_BF4T_MMP1: BioMAP Diversity Plus: BF4T Assay for Matrix Metallopeptidase 1 (MMP1) Biomarker Activity (AID 2284270); conditions: primary human bronchial epithelial cells with fibroblasts
Method in brief: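 Co-culture of human bronchial epithelial cells and dermal fibroblasts; MMP-1 levels measured by ELISA 24 hours after chemical dosing, relative to DMSO. Cytotoxicity checked in parallel cultures by SRB total-protein staining.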

[15] = read-out: Matrix Metallopeptidase 3 (MMP3), MMP3 (gene 4314); test: BSK_BF4T_MMP3: BioMAP Diversity Plus: BF4T Assay for Matrix Metallopeptidase 3 (MMP3) Biomarker Activity (AID 2284271); conditions: primary human bronchial epithelial cells with fibroblasts
Method in brief: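 Co-culture of human bronchial epithelial cells and dermal fibroblasts dosed 24 h; MMP-3 measured by ELISA, positive-direction fit versus DMSO. Cytotoxicity tracked by SRB total-protein staining (560 nm) in parallel cultures.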

[16] = read-out: Tissue plasminogen activator (tPA), PLAT (gene 5327); test: BSK_BF4T_tPA: BioMAP Diversity Plus: BF4T Assay for Tissue plasminogen activator (tPA) Biomarker Activity (AID 2284272); conditions: primary human bronchial epithelial cells with fibroblasts
Method in brief: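 tPA level quantified by ELISA at 24 h post-treatment in bronchial epithelial/dermal fibroblast co-cultures, gain of signal scored against DMSO baseline. Parallel cultures stained with 0.1% SRB (560 nm) to flag overt cytotoxicity.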

[17] = read-out: Plasminogen Activator Inhibitor-1 (PAI1), SERPINE1 (gene 5054); test: BSK_BF4T_PAI1: BioMAP Diversity Plus: BF4T Assay for Plasminogen Activator Inhibitor-1 (PAI1) Biomarker Activity (AID 2284273); conditions: primary human bronchial epithelial cells with fibroblasts
Method in brief: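 Co-culture of human bronchial epithelial cells and dermal fibroblasts exposed to compound for 24 h. PAI-1 measured by ELISA; activity fitted in positive direction versus DMSO. Parallel SRB staining assessed overt cytotoxicity.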

[18] = BSK_BF4T_SRB: Viability Assessment in the BioMAP Diversity Plus: BF4T Assay (AID 2284274); conditions: primary human bronchial epithelial cells with fibroblasts
Method in brief: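 Co-culture of human bronchial epithelial cells and dermal fibroblasts (BioMAP BF4T) exposed 24 h. Total protein by sulforhodamine B staining (0.1% SRB after 10% TCA fixation, 560 nm) in parallel cultures; fitted vs DMSO.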

[19] = read-out: urokinase Plasminogen Activator (uPA), PLAU (gene 5328); test: BSK_BF4T_uPA: BioMAP Diversity Plus: BF4T Assay for urokinase Plasminogen Activator (uPA) Biomarker Activity (AID 2284275); conditions: primary human bronchial epithelial cells with fibroblasts
Method in brief: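 Co-culture of human bronchial epithelial cells and dermal fibroblasts; uPA quantified by ELISA 24 hours after dosing, fitted relative to DMSO. Parallel SRB total-protein staining assessed overt cytotoxicity.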

[20] = read-out: Matrix Metallopeptidase 9 (MMP9), MMP9 (gene 4318); test: BSK_BF4T_MMP9: BioMAP Diversity Plus: BF4T Assay for Matrix Metallopeptidase 9 (MMP9) Biomarker Activity (AID 2284276); conditions: primary human bronchial epithelial cells with fibroblasts
Method in brief: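 Co-culture of human bronchial epithelial cells and dermal fibroblasts dosed for 24 h; MMP-9 quantified by ELISA and fitted upward versus DMSO. Cytotoxicity monitored in parallel cultures by SRB total-protein staining at the biomarker time point.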

Measured: AC50

Cn1cnc([N+](=O)[O-])c1Sc1ncnc2nc[nH]c12
inactive: [1] | [2] | [3] | [4] | [5] | [6] | [7] | [8] | [9] | [10] | [11] | [12] | [13] | [14] | [15] | [16] | [17] | [18] | [19] | [20]
active: [16] 7.93 µM
